# According to PubChem BioAssay (NCATS):
# A number with no mark means an inactive call. Activity calls are given as the source filed them. Calls follow the shape of the dose curve; as a rule, active = well fitted activation curve with a large enough effect; inconclusive = small, poorly fitted or top-dose-only effect; inactive = flat fitted curve, though single readings scatter.
# Assay: Confirmation and Secondary Assay for Modulators of Hemoglobin Beta Chain Splicing at IVS2 654 locus (AID 910);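 also: HeLa cells stably carrying EGFP split by mutant beta-globin IVS2-654 intron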;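 also: potency of activators that raise GFP signal by restoring correct splicing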; as to activation (splicing correction): % of control where 0% means no effect
# Conditions: HeLa EGFP-654 splicing reporter, GFP fluorescence, 48 h; series mostly up to 38.3 µM; activation (splicing correction): at the top concentration
# Description: NIH Chemical Genomics Center [NCGC] NIH Molecular Libraries Screening Centers Network [MLSCN] MLSCN Grant: 1 X01 MH080684-01 PI Name: Dr. Ryszard Kole NCGC Assay Overview: Modulation of Alternative Splicing as Therapy Abnormal splicing is associated with a number of diseases, including cancer and genetic diseases such as cystic fibrosis, muscular dystrophy and beta-thalassemia. Alteration of disease associated splicing patterns provides a promising target for treatment. […] Mutations in the second intron of the b-globin gene at positions 654 or 705 are clinically relevant and cause mis-splicing which results in an out of frame gene product. […] EGFP-654 HeLa Cells as screen system. HeLa cell lines were stably transfected with a construct in which the EGFP (enhanced green fluorescent protein) cDNA was interrupted by the second intron of the beta-globin gene (IVS2-654). The ISV2 intron contains mutations which cause mis-splicing of EGFP and premature termination of EGFP which results in a nonfluorescent protein product. […] Expression of the transgene was driven by the CMV promoter. We concluded that a low molecular weight compound, which restored correct splicing of intron 2 would also generate functional EGFP protein, resulting in a fluorescent signal. Thus, the HeLa cells that express the EGFP-654 construct can be used for high throughput screening of a chemical library.
# NCGC Assay Protocol Summary: Confirmatory Screening. Freshly thawed HeLa EGFP-654 cells were seeded in 5 ul of optimem media (Invitrogen) containing 2 % fetal calf serum (Hyclone) and 1x penicillin/streptomycin (Invitrogen) at a concentration of 500 cells per well in 1536-well plates. Cells were incubated overnight at 37C in 5% CO2. The next day, cells were treated with DMSO, 500 nM antisense ISV2 654 PNA control oligo, or library compound and allowed to grow at 37C in 5% CO2 for 2 days. The PNA oligo blocked the mutation site in the intron and allowed proper (wild type) splicing to occur, resulting in full length EGFP expression and also allowed for optimization of the assay parameters. Plates were read in the Acumen Explorer (TTP Labtech) using 488 nm laser excitation and 500-520 nm emission PMT filter in a 1 x 8 uM capture mode. Fluorescnet objects ranging in size from 5 to 250 uM were measured and the total peak GFP intensity for each well was used for data analysis. Keywords: Thalassemia, beta-thalassemia, beta-globin, EGFP, ISV2 654, ISV2 705, SSO, PNA, antisense, splicing, MLSMR, MLSCN, NIH Roadmap, qHTS, NCGC
# Potency is read from the fitted curve at half-maximal effect.
Compound,activation (splicing correction),Potency
COc1ccccc1-c1ccc2ncnc(N(C)C)c2c1,1.45%,
CN(C)Cc1ccccc1-c1nc(N(C)Cc2ccco2)c2ccccc2n1,2.44%,
Cc1cccc(CNc2ncnc3ccc(-c4cccc(NS(C)(=O)=O)c4)cc23)c1,-1.67%,
COc1ccccc1-c1nc(NCc2cnc(C)cn2)c2ccccc2n1,3.34%,
CN(C)Cc1ccccc1-c1ccc2ncnc(N(C)Cc3ccco3)c2c1,0.559%,
O=C(O)c1cc(O)c2c(c1)C(=O)c1cc(O)cc(O)c1C2=O,2.29%,
O=C(/C=C/c1ccc(O)c(O)c1)OC(Cc1ccc(O)c(O)c1)C(=O)O (stereo not given),5.31% [at 46.1 µM],
CC(=O)NCCNc1ncncc1-c1ccccc1C(F)(F)F,1.03%,
COc1ccccc1CNc1ncnc2ccc(-c3ccc(N(C)C)cc3)cc12,-0.662%,
Cc1cnc(CNc2ccnc(-c3ccc(N(C)C)cc3)n2)cn1,1.86%,
COc1ccc2[nH]cc(CCNc3nc(-c4cccc(NS(C)(=O)=O)c4)nc4ccccc34)c2c1,0.243%,
CN(C)C(=O)c1ccc(-c2nc(NCc3ccccc3)c3ccccc3n2)cc1,0.285%,
CN(C)Cc1ccccc1-c1cc(N(C)C)ncn1,-0.704%,
O=C1C=CC2=C3c4cc(O)c(O)cc4CC3(O)COC2=C1O (stereo not given),-1.91%,
CN1C(CC(=O)c2ccccc2)CCCC1CC(O)c1ccccc1 (stereo not given),-0.589% [at 46.1 µM],
COC(=O)[C@@H]1C2CC3c4[nH]c5cc(OC)ccc5c4CCN3CC2C[C@H](OC(=O)c2cc(OC)c(OC)c(OC)c2)C1OC (stereo not given in full),,15.8 µM (active)
Clc1ccccc1-c1cc(NCc2cccnc2)ncn1,1.8%,
CN(C)Cc1ccccc1-c1ccc2ncnc(NCc3cccs3)c2c1,-0.431%,
Cc1cccc(CNc2cc(-c3cccc(C#N)c3)ncn2)c1,-0.0818%,
COS(C)(=O)=O,0.356%,

Compound,activation (splicing correction),Potency
COc1ccc(C(=O)O)c(O)c1OC,-1.78%,
COCCNc1nc(-c2ccccc2C)nc2ccccc12,1.96%,
FC(F)(F)c1ccccc1-c1cncnc1Nc1ccccc1,1.94%,
O=c1c(-c2ccccc2)coc2cc(O)cc(O)c12,-3.79% [at 46.1 µM],
FC(F)(F)c1ccccc1-c1nccc(NCc2ccccc2)n1,-1.37%,
Cc1cccc(CNc2cc(-c3ccccc3C)ncn2)c1,0.999%,
O=C(O)c1cc(=O)c2cccc(O)c2[nH]1,7.55% [at 46.1 µM],
CN1CCN(c2ccnc(-c3cccc(NS(C)(=O)=O)c3)n2)CC1,1.33%,
COC(=O)c1c(OC)cc2c(c1C)Oc1c(Cl)c(OC(C)=O)c(Cl)c(C)c1C(=O)O2,1.48%,
CN(C)C(=O)c1ccc(-c2cncnc2NCc2cccs2)cc1,1.25%,
Cc1noc(C)c1-c1ccc2ncnc(NC3CC3)c2c1,0.11%,
Cc1ccccc1-c1cc(-n2ccnc2)ncn1,0.595%,
Cc1noc(C)c1-c1ccc2ncnc(NCc3ccccc3)c2c1,2.28%,
CS(=O)(=O)Nc1cccc(-c2nc(NCCN3CCOCC3)c3ccccc3n2)c1,1.52%,
COC(=O)CCCOc1ccc(Cl)cc1Cl,-1.23%,
CC1(C)C=CC(=O)[C@]2(C)C1CC(=O)[C@]1(C)C2CC[C@@]2(C)C(c3ccoc3)OC(=O)C3OC321 (stereo not given in full),-8.41% [at 46.1 µM],
Cc1noc(C)c1-c1nc(N2CCOCC2)c2ccccc2n1,3.63%,
COc1ccc2[nH]cc(CCNc3ncnc4ccc(-c5ccc(C(=O)N(C)C)cc5)cc34)c2c1,1.58%,
Cc1ccccc1-c1cncnc1NC1CCNCC1,-0.247%,
N=c1ccn2c(n1)OC1C(O)C(CO)OC12 (stereo not given),,inactive
